Screens deposited in PubChem by The Scripps Research Institute Molecular Screening Center.
A selection: hits, their analogues and other compounds. The true share with any hit is near 2.4%.
CHO-K1 Ca PAM: counter-screen for M1 PAMs: effect in parental CHO-K1 cells; ATP EC20, Fluo-8 calcium fluorescence; 0% at ATP EC20, 100% at ATP max; 0.02% of 360,000 active; activation, % at 3 µM; AID 602247;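 active = activation above the run cutoff, the mean activation of all test compounds plus 3 SD, cut at about 40% in these data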;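 note: peak over basal fluorescence ratio in a 140 s read after ATP addition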
M1 ag: activates human CHRM1 receptor; P11229; CHO-K1 hM1, Fluo-8 calcium fluorescence, agonist mode; 0% DMSO, 100% acetylcholine EC100; activation, % at 3 µM; 0.33% of 360,000 active;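 active = activation above the run's mean compound activation plus 3 SD, cut at about 16% in these data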;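 note: peak over basal fluorescence ratio within a 140 s kinetic read after compound addition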
Target sequence (P11229 whole entry, looked up): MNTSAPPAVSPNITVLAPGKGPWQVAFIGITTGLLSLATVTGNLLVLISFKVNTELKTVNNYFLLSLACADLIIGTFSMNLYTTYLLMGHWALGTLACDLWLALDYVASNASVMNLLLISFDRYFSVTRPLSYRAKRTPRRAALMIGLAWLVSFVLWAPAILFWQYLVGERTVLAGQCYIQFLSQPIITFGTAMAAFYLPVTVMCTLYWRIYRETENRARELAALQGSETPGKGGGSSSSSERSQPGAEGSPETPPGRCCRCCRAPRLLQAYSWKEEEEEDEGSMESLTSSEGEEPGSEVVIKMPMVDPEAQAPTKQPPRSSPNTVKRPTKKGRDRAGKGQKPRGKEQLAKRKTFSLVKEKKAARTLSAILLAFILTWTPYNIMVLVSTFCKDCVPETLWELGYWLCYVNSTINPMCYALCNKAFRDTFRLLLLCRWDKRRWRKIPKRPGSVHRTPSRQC
CHO-K1 Ca ag: counter-screen for M1 agonists: effect in parental CHO-K1 cells | activation, % at 3 µM | AID 602248 | Fluo-8 calcium fluorescence; scaled to maximal ATP response, vehicle zero | 0.48% of 360,000 active; in the data active = activation above about 15%;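 note: untransfected CHO-K1 host cells lacking M1 receptor as counterscreen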
CHRM1 PAM: potentiates human M1 receptor response to acetylcholine | P11229 | CHO-K1 hM1, Fluo-8 calcium fluorescence, ACh EC20; 0% = ACh EC20, 100% = maximal ACh | activation, % at 3 µM | 0.088% of 360,000 active | AID 588819; in the data active = activation above about 19%, passing the limit was not always enough
CHO-K1 Ca antag: nonselective inhibitor or artifact in parental CHO-K1 cells; ATP-induced calcium, Fluo-8 fluorescence; inhibition, % at 3 µM; 0.6% of 360,000 active;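 active = inhibition above a per-plate cutoff, the plate's mean sample inhibition plus 3 SD, cut at about 24% in these data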
M1 antag: human CHRM1 antagonism | CHO-K1 hM1, Fluo-8 calcium fluorescence, ACh EC80 antagonist | P11229 | inhibition, % at 3 µM | 1.3% of 360,000 active;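 active = percent inhibition above its own plate's cutoff, namely the mean of that plate's compound wells plus 3 SD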;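 note: peak over basal fluorescence ratio during 140 s after agonist addition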
Hits are given with their value; n = inactive; x = no result shown.

SMILES | CHO-K1 Ca PAM | M1 ag | CHO-K1 Ca ag | CHRM1 PAM | CHO-K1 Ca antag | M1 antag
Cn1c(=O)c2c(nc(SCC(=O)N3c4ccccc4CCc4ccccc43)n2C)n(C)c1=O | n | n | n | n | n | n
CC(C)(C)NC(=O)C1CCN(C(=O)c2ccco2)CC1 | n | n | n | n | n | n
CCOC(=O)C1=C[C@@H](C2CCCC2)N(S(=O)(=O)c2ccc([N+](=O)[O-])cc2)[C@H]1c1ccccc1 | n | n | n | n | 31.2 | 44.2
CC(C)c1ccc(CN2CCC2(C)C(=O)Nc2ccc3c(c2)OCO3)cc1 (stereo not drawn) | n | n | 17.3 | n | n | n
Cc1ccc(CNc2ncnc3ccc(-c4ccc(CO)o4)cc23)o1 | n | n | n | n | n | n
CCC(C)NC(=O)c1ccc(Cl)c(S(=O)(=O)Nc2ccccc2N2CCOCC2)c1 (stereo not drawn) | n | n | n | n | n | n
Cc1cccc(Cl)c1OCCCN1CCOCC1 | n | n | n | n | n | 32
CCN(CC(=O)NCc1cccs1)C(=O)c1cccc(S(=O)(=O)Nc2ccccc2Cl)c1 | n | n | n | n | n | n
CC(CN1CCCCC1)OC(=O)COc1ccc(Br)cc1 (stereo not drawn) | n | n | n | n | n | n
CSc1ncc(CNc2cc([N+](=O)[O-])ccc2C)c(N)n1 | n | n | n | n | n | n
CCCCn1c(=O)nc2n(-c3ccc(C)cc3)c3ccccc3cc-2c1=O | n | n | n | n | n | n
COc1ccc(C(=O)c2ccccc2O)c(O)c1 | n | n | n | n | 24.3 | n
COc1ccc(OC)c(NC(=O)CCN2CC(C)CC(C)C2)c1 (stereo not drawn) | n | n | n | n | n | n
C[C@@H]1CN([C@@H](C)CO)C(=O)CCCn2nncc2CO[C@@H]1CN(C)C(=O)Nc1cccc(C(F)(F)F)c1 | n | n | n | n | 26 | n
CCN1CCN(C2=CC3=CC(=C(C#N)C#N)CCC3CC2)CC1 (stereo not drawn) | n | 591 | 366 | n | 78 | 101
c1ccc(N2CCN(Cc3ccc4c(c3)OCO4)CC2)nc1 | n | n | n | n | n | n
O=C(NCCN1CCCCC1)c1ccc(F)cc1Cl | n | n | n | n | n | n
COc1cc(S(=O)(=O)N2CCOCC2)ccc1NC(=O)COC(=O)c1ccc(Cl)nc1 | n | n | n | n | n | n
CCOC(=O)CN(C)C(=O)C1CCCN1C(=O)OC(C)(C)C (stereo not drawn) | n | n | n | n | n | n
OC(CC#CCN1CCCCC1)(c1ccccc1)c1ccccc1 | n | n | n | n | n | 96.8
CN1CCN(CCC(=O)N2c3ccccc3Sc3ccc(C(F)(F)F)cc32)CC1 | n | n | n | n | n | 41.7
CC1Cc2ccccc2N1S(=O)(=O)c1cccc(C(=O)NCCCO)c1 (stereo not drawn) | n | n | n | n | n | n
O=S1(=O)C[C@H](N2CC[C@@H](O)C2)[C@@H](COCc2ccccc2)N1 | n | n | n | n | 27 | n
O=C(NNC(=S)NC(=O)c1ccc(F)cc1)c1ccncc1 | n | n | n | n | n | n
CC1(C(=O)NS(=O)(=O)c2ccc(F)cc2F)CCN1C(=O)c1ccc(C2CCCCC2)cc1 (stereo not drawn) | n | n | n | n | n | n
SMILES | CHO-K1 Ca PAM | M1 ag | CHO-K1 Ca ag | CHRM1 PAM | CHO-K1 Ca antag | M1 antag
COc1ccc(OC)c(NC(=O)C2=C(C)NC(=O)NC2c2cccs2)c1 (stereo not drawn) | n | n | n | n | n | n
Cc1ccccc1CN(C)C(C)C(=O)Nc1ccccc1F (stereo not drawn) | n | n | 19.0 | n | n | n
CC(Oc1ccccc1)C(=O)Nc1ccc(NC(=O)c2ccccc2)cc1 (stereo not drawn) | n | n | n | n | n | n
CCN(CC)CCC(O)(c1ccccc1)C1CCCCC1 (stereo not drawn) | n | n | n | n | n | 100
COC(=O)c1ccccc1NC(=O)N1CCN(C/C=C/c2ccccc2)CC1 | n | n | n | n | n | n
CCc1nc(SCC(=O)Nc2cc(OC)ccc2OC)c2c(C)c(C)sc2n1 | n | n | n | n | n | 32.5
CCOC(=O)C1CCCN(C2CC(=O)N(c3ccc(NC(C)=O)cc3)C2=O)C1 (stereo not drawn) | n | 36 | n | n | n | n
COc1ccc(C(=O)NC2=NCCS2)cc1S(=O)(=O)N1CCOCC1 | n | n | n | n | n | n
COc1cccc(OC)c1OCCCCN1CCC(Cc2ccccc2)CC1 | n | n | n | n | n | 47
Cc1ccc(S(=O)(=O)Nc2ccc(-c3ccc4nncn4n3)cc2)cc1 | n | n | n | n | n | n
CC(Oc1ccccc1C(N)=O)C(=O)Nc1ccc(S(=O)(=O)N2CCCC2)cc1 (stereo not drawn) | n | n | n | n | n | 59.0
COCCCN1C(=O)C(CC(=O)NCc2ccco2)CC(C(=O)N(C(C)C)C(C)C)=C1C (stereo not drawn) | n | n | n | n | n | n
COC(=O)c1cccc(NC(=O)Nc2ccc(Cl)cc2Cl)c1 | n | n | n | n | 27.6 | n
CC1(C(=O)Nc2ccc3ccccc3c2)CCC(=O)N1CC(F)(F)F (stereo not drawn) | n | n | n | n | 32 | n
O=C(O)CC1(CC(=O)N2CCOCC2)CCCC1 | n | n | n | n | n | n
Cc1ccc(C(=O)N2CCN(S(=O)(=O)c3ccccc3)CC2)cc1 | n | n | n | n | n | 31.2
CC(=O)NCc1nc2ccccc2n1Cc1ccccc1F | n | n | n | n | 24 | n
Cc1ccc(CN2CC(C(=O)NCCCSc3ccccc3)CC2=O)cc1 (stereo not drawn) | n | n | n | n | n | n
CN(C)CCC(=O)N1c2ccccc2Sc2ccc(C(F)(F)F)cc21 | n | n | n | n | n | 99.0
COc1ccc(C(=O)CN2C(=O)NC3(CCCCC3)C2=O)cc1OC | n | n | 18.5 | n | n | n
CC(C)(C)NC(=O)C1c2ccccc2OCC(=O)N1CC(F)(F)F (stereo not drawn) | n | x | n | x | n | x
CNc1ncnc2c1ncn2[C@H]1CN(Cc2ccc(F)cc2)C[C@@H](CO)O1 | n | n | n | n | n | n
Cc1cccc(NC(=O)C2CCCN2S(=O)(=O)c2ccc(Cl)cc2)n1 (stereo not drawn) | n | n | n | n | n | n
Cc1ccc(CN2CCC(CNC(=O)C3CCCN(c4ncnc5c4nc4n5CCCCC4)C3)CC2)cc1 (stereo not drawn) | n | n | n | n | n | 97
COc1ccc(C(=O)C2CCCN(C(=O)CCc3scnc3C)C2)c(C)c1 (stereo not drawn) | n | n | 18 | n | n | n
CN1CCN(c2ccc(NC(=O)COc3ccccc3Cl)cc2)CC1 | n | n | n | n | n | n
FC(F)(F)c1ccccc1NC(=S)Nn1cnnc1 | n | n | n | n | n | n
